TrxR1 substrate: is turned over as a substrate by rat TrxR1 | O89049 | purified TrxR1 substrate turnover, NADPH consumption readout | Potency, µM (titrated, usually from 114 µM), inactives show top-dose activity change, negative = substrate turnover | 390,000 tested, 0.01% active | AID 588456; also: % is scaled to controls: 0 for no effect and ±100 for the full control effect; nearly all actives have a fitted effect of over 50% in size
Target sequence (O89049 whole entry, looked up): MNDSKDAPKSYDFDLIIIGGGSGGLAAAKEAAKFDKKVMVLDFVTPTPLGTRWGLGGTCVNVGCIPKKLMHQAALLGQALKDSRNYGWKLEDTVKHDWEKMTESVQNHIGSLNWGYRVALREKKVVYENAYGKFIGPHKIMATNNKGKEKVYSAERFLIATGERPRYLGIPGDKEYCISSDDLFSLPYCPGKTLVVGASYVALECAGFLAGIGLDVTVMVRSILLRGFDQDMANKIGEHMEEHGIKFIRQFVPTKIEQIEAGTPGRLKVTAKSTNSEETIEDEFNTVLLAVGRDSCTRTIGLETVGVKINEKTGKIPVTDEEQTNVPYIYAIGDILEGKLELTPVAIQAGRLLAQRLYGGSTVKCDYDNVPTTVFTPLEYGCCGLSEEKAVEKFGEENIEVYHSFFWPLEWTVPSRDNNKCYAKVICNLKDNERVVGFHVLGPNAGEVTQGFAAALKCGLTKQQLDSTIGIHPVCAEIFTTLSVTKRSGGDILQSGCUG
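Rat TrxR1, dispensed at 90 nM, was prereduced with 400 uM NADPH (final) for 5 min at ~22 deg C, then incubated with compound 15 min before 400 uM selenite. A first-read NADPH fluorescence drop versus no-compound background flagged substrates.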
Nrf2 ARE act: activators of Nrf2 (ARE) signaling. AID 624171. 410,000 tested, 0.31% active. AREc32 ARE-luciferase reporter (MCF7-derived line), luminescence, 24 h. Potency, µM (titrated, usually from 46.1 µM), for inactives: top-dose activation, hits mostly activators; also: % of control where 0% means no effect; nearly all actives have a fitted effect of over 65% in size
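Steps: seed AREc32_Fluc cells (1000/well, 5% FBS OPTI-MEM); incubate overnight at 37 deg C; add 23 nL compound; incubate 24 hr; add Steady-Glo; hold 30 min RT; read luminescence.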
A549 tox-1: kills or reduces viability of A549 cells in Nrf2 counter-screen | 390,000 tested, 0.16% active | Potency, µM (top dose mostly 46 µM), for the others: at the highest dose activity change, negative = cytotoxicity, hits mostly inhibitors | AID 504648 | A549 ARE-Fluc cells, CellTiter-Fluor viability, 18-24 h; also: % is scaled to controls: 0 for no effect and ±100 for the full control effect
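Cytotoxicity counterscreen: CellTiter-Fluor fluorescence was measured in A549 ARE_Fluc cells after 18-24 h of compound exposure in a concentration series. The subsequent BugLite luminescent read reports ARE-luciferase activity.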
GALK inhibitor: blocks human galactokinase activity. AID 1868. Potency, µM (doses to about 57.5 µM), without a hit: top-dose activity change, negative = inhibition, most hits filed as inhibitors. Purified GALK, Kinase-Glo residual ATP luminescence. 270,000 tested, 0.007% active. P51570; also: % is scaled to controls: 0 for no effect and ±100 for the full control effect
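GALK at 5 nM final was combined with compound, 35 uM ATP and 100 uM galactose in HEPES pH8.0 with MgCl2 and DTT. The reaction ran one hour at room temperature before luminescent ATP detection.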
Nrf2 inh: blocks Nrf2 signaling; A549 ARE-Fluc reporter, luciferase luminescence, 18-24 h; Potency, µM (titrated, usually from 46 µM), for inactives: at the top dose activity change, negative = inhibition, actives largely listed as inhibitors; 360,000 tested, 2.1% active; AID 504444; also: % is scaled to controls: 0 for no effect and ±100 for the full control effect; nearly all actives have a fitted effect of over 60% in size
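Concentration-response testing used A549 ARE_Fluc cells at 5000 cells/well. Following an 18-24 h compound incubation, viability was read by fluorescence (Ex 405/Em 525) and luciferase output by luminescence.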
TrxR1 inh: blocks rat thioredoxin reductase 1; O89049; 390,000 tested, 1% active; Potency, µM (doses to about 114 µM), for the others: at the top dose activity change, negative = inhibition, usual class: inhibitors; AID 588453; recombinant rTrxR1, NADPH fluorescence consumption, selenite substrate; also: % is scaled to controls: 0 for no effect and ±100 for the full control effect; nearly all actives have a fitted effect of over 65% in size
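Rat TrxR1 (90 nM in the dispensed reagent) was pre-reduced with 400 uM NADPH for 5 min at room temperature, then incubated with compound for 15 min. After 400 uM selenite was added, NADPH fluorescence (Ex 340/Em 450 nm) was followed for 8 min.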
FLuc enzyme inh: firefly luciferase inhibition, Nrf2 hit validation; shares compounds with Nrf2 inh; purified firefly luciferase, luminescence inhibition; Potency, µM (titrated, usually from 57.5 µM), without a hit: top-dose activity change, negative = inhibition, usual class: inhibitors; 1,400 tested, 4% active; also: % is scaled to controls: 0 for no effect and ±100 for the full control effect; nearly all actives have a fitted effect of over 65% in size
A549 tox-2: A549 cytotoxicity, Nrf2 inhibitor counterscreen; Potency, µM (doses to about 46.1 µM), for inactives: at the top dose activity change, negative = cytotoxicity, usual class: inhibitors; A549 ARE-Fluc cells, cytotoxicity counterscreen; 1,400 tested, 2% active; shares compounds with Nrf2 inh;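 also: cells exposed to compounds for 18 to 24 hours; % is scaled to controls: 0 for no effect and ±100 for the full control effect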
ARE-Fluc inh: Nrf2 inhibition confirmed, A549 ARE-luciferase. AID 720524. 1,400 tested, 74% active. Potency, µM (titrated, usually from 46.1 µM), inactives show at the highest dose activity change, negative = inhibition, usual class: inhibitors. A549 ARE-firefly luciferase reporter, luminescence. shares compounds with Nrf2 inh; also: % is scaled to controls: 0 for no effect and ±100 for the full control effect; nearly all actives have a fitted effect of over 65% in size
* marks the source's active call; other numbers are inactive results; ? = inconclusive; nt = no result given; [ ] = dose if it differs, or a comment. An excerpt weighted towards active compounds, which were near 3% of everything screened. Calls follow the shape of the dose curve; as a rule, active = well fitted curve in the direction sought with a large enough effect; inconclusive = small, poorly fitted or top-dose-only effect, or another doubt; inactive = no such curve, though single readings can be large; an effect the other way counts as inactive or inconclusive. Potency is read from the fitted curve at half-maximal effect.

SMILES	TrxR1 substrate	Nrf2 ARE act	A549 tox-1	GALK inhibitor	Nrf2 inh	TrxR1 inh	FLuc enzyme inh	A549 tox-2	ARE-Fluc inh
CCCCCCn1c(=O)c(C(=O)Nc2cnccn2)c(O)c2ccccc21	6%[57.1 µM]	0%	?	-1%	4.1µM*	16%[57.1 µM]	-1%	?	5.2µM*
CCOC(=O)c1ccc(-[n+]2c(-c3ccccc3)cc(-c3ccccc3)cc2-c2ccccc2)cc1	-10%	0%	-1%	nt	-24%	-19%	nt	nt	nt
O=C1NC2C(O)C(O)C(O)C(O)C2c2cc3c(c(O)c21)OCO3 (stereo unspecified)	0%[11.4 µM]	-2%	1.2µM*	nt	0.92µM*	-9%[11.4 µM]	3%	?	1.3µM*
Cc1cc(-c2ccc(C)c(S(=O)(=O)N3CCOc4ccc(Cl)cc43)c2)on1	6%[57.1 µM]	4%	3%	nt	?	32%[57.1 µM]	nt	nt	nt
CCOc1ccc(-c2c(C)n(-c3ccc(OCC)cc3)c3[n+]2CCCCC3)cc1	2%	7%	-1%	-4%	2.6µM*	-4%	-1%	?	1.2µM*
COc1cc(C=C2C(=O)NC(=O)NC2=O)ccc1O	1%[57.1 µM]	0%	-4%	-1%	6%	?	nt	nt	nt
CCN(CC)C(=O)c1ccc(NC(=O)c2cc(S(=O)(=O)N3CCCCCC3)ccc2OC)cc1	-1%[57.1 µM]	0%	-4%	nt	?	3%[57.1 µM]	nt	nt	nt
COc1ccccc1N=Nc1ccc(N)c(C)c1	-16%	2%	?	0%	-5%	1%[57.1 µM]	nt	nt	nt
COc1ccc(CNC(=O)CSCc2cnn(-c3ccccc3)c2-n2cccc2)cc1OC	9%	0%	-9%	nt	9.2µM*	18%	2%	-22%	8.2µM*
O=C1NC2C(=CC(O)C(O)C2O)c2cc3c(c(O)c21)OCO3 (stereo unspecified)	-2%[57.1 µM]	-2%	?	nt	0.26µM*	9%[57.1 µM]	1%	?	nt
Cc1cc2c(cc1C)-n1c(-c3ccccc3)c3c(=O)n(C)c(=O)n(C)c3c1C(c1ccco1)N2 (stereo unspecified)	-12%	0%	0%	nt	?	3%	nt	nt	nt
Cn1c(=O)oc2cc(S(=O)(=O)NC3CCCCCCC3)ccc21	-4%	3%	-2%	3%	?	4%	nt	nt	nt
O=C(Cc1ccccc1)NC(Cc1ccc(Cl)cc1)C(=O)O (stereo unspecified)	-1%	-1%	-5%	-1%	4%	10%	nt	nt	nt
Cc1ccc(-c2cc(-c3ccc(C)cc3)[n+](-c3ccccc3)c(-c3ccc(C)cc3)c2)cc1	4%	-3%	?	nt	2.6µM*	-7%	4%	5.8µM*	nt
NCCCCN=C(N)N	6%[57.1 µM]	nt	nt	nt	nt	13%[57.1 µM]	nt	nt	nt
CC(C)COC(=O)OCN1C(=O)CN(CCN2CC(=O)N(COC(=O)OCC(C)C)C(=O)C2)CC1=O	4%[57.1 µM]	0%	0%	nt	?	2%[57.1 µM]	nt	nt	nt
CCN(CC)C(=O)c1ccc(NC(=O)c2cccc(S(=O)(=O)N3CCN(Cc4ccccc4)CC3)c2)cc1	9%	0%	?	nt	2.1µM*	?	0%	-8%	8.2µM*
COc1cc(C[C@@H](C)N)c(OC)cc1I	2%	0%	-23%	3%	?	16%[57.1 µM]	1%	-7%	0%
C=C(C)[C@@]12OC3(c4ccccc4)O[C@@H]1C1[C@@H]4O[C@]4(CO)[C@@H](O)[C@]4(O)C(=O)C(C)=C[C@H]4[C@@]1(O3)[C@H](C)[C@H]2OC(=O)/C=C/C=C/c1ccccc1 (stereo partly specified)	6%[57.1 µM]	-2%	-26%	nt	0.0052µM*	30%	-1%	?	0.018µM*
N[C@@H](Cn1ccc(=O)c(O)c1)C(=O)O	12%[57.1 µM]	nt	nt	nt	nt	21%[57.1 µM]	nt	nt	nt
CN(C)c1ccc(-[n+]2c(-c3ccccc3)cc(-c3ccccc3)cc2-c2ccccc2)cc1	-1%[57.1 µM]	0%	?	-2%	2.9µM*	-1%[57.1 µM]	-3%	?	3.7µM*
CC(=O)c1ccc(N2CCN(S(=O)(=O)c3cc(-c4onc(C)c4C)ccc3C)CC2)cc1	1%[57.1 µM]	1%	-1%	nt	9.2µM*	5%[57.1 µM]	2%	1%	6.5µM*
N[C@@H](Cn1cc(I)c(=O)[nH]c1=O)C(=O)O	nt	nt	nt	nt	nt	-8%	nt	nt	nt
NCC(=O)c1ccc(Br)cc1	-1%	nt	nt	nt	nt	-1%	nt	nt	nt
COc1ccc(C(=O)Nc2nnc(S(=O)(=O)N(CC(C)C)c3ccc(C)cc3)s2)cc1OC	85%	1%	13%	nt	113%	79%	nt	nt	nt
Nc1nc(F)nc2c1ncn2[C@@H]1O[C@H](CO)[C@@H](O)[C@@H]1O	2%	-1%	-5%	nt	5.8µM*	3%	-2%	-21%	16µM*

Source: PubChem BioAssay
